Measured values: PubChem BioAssay (NCATS)
Inconclusive results are not listed. Entries that show only a call come without a potency. A number with no mark means an inactive call. Calls of active or inactive are those of the source. The call rests on the fitted dose curve; in most records, active means well fitted curve in the direction sought with a large enough effect; inconclusive means small, poorly fitted or top-dose-only effect, or another doubt; inactive means no such curve, though single readings can be large; an effect the other way counts as inactive or inconclusive. Where a SMILES comes first, the peptide text is derived from it.

Experiments:
[1] = qHTS of pediatric cancer cell lines to identify multiple opportunities for drug repurposing: Primary screen for NB-EBc1 cells (AID 1347095)
Method in brief: (§1)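 Quantitative HTS format: each compound titrated (MIPE 11 points from 0.78 nM, NPC 8 points from 0.59 nM) onto cells plated 5 hours earlier. After 48 h at 37 degrees C, CellTiter-Glo luminescence was recorded.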

[2] = qHTS of pediatric cancer cell lines to identify multiple opportunities for drug repurposing: Primary screen for U-2 OS cells (AID 1347096); further: nearly all actives have a fitted effect of over 50% in size
Method in brief: (§2)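 Cells (500-1,000/well) in growth media were settled 5 h at 37 degrees C, then given compounds for 48 h. Viability was read as CellTiter-Glo luminescence. Primary runs used MIPE at 11 points (0.78 nM-46 µM) and NPC at 8 points (0.59 nM-46 µM); follow-ups used 11 points.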

[3] = qHTS of pediatric cancer cell lines to identify multiple opportunities for drug repurposing: Primary screen for Saos-2 cells (AID 1347097); further: nearly all actives have a fitted effect of over 40% in size
Method in brief: as §1

[4] = qHTS of pediatric cancer cell lines to identify multiple opportunities for drug repurposing: Primary screen for SK-N-SH cells (AID 1347098);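 further: DMSO served as neutral control and bortezomib at 2.3 µM as positive control; nearly all actives have a fitted effect of over 65% in size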
Method in brief: (§3)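 Cells (500-1,000/well) rested 5 h, then received compounds for 48 h; metabolically active cells were measured by CellTiter-Glo luminescence. Final concentrations spanned up to 46 µM (MIPE, 11-point) or 0.59 nM-46 µM (NPC, 8-point) in primary screens, 11-point in follow-ups.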

[5] = qHTS of pediatric cancer cell lines to identify multiple opportunities for drug repurposing: Primary screen for NB1643 cells (AID 1347099); further: nearly all actives have a fitted effect of over 50% in size
Method in brief: as §1

[6] = qHTS of pediatric cancer cell lines to identify multiple opportunities for drug repurposing: Primary screen for LAN-5 cells (AID 1347100)
Method in brief: as §2

[7] = qHTS of pediatric cancer cell lines to identify multiple opportunities for drug repurposing: Primary screen for BT-12 cells (AID 1347101); further: nearly all actives have a fitted effect of over 25% in size
Method in brief: as §3

[8] = qHTS of pediatric cancer cell lines to identify multiple opportunities for drug repurposing: Primary screen for Rh18 cells (AID 1347102); further: nearly all actives have a fitted effect of over 65% in size
Method in brief: as §2

[9] = qHTS of pediatric cancer cell lines to identify multiple opportunities for drug repurposing: Primary screen for OHS-50 cells (AID 1347103); further: nearly all actives have a fitted effect of over 40% in size
Method in brief: as §3

[10] = qHTS of pediatric cancer cell lines to identify multiple opportunities for drug repurposing: Primary screen for RD cells (AID 1347104); further: nearly all actives have a fitted effect of over 55% in size
Method in brief: as §1

[11] = qHTS of pediatric cancer cell lines to identify multiple opportunities for drug repurposing: Primary screen for MG 63 (6-TG R) cells (AID 1347105); further: nearly all actives have a fitted effect of over 50% in size
Method in brief: as §1

[12] = qHTS of pediatric cancer cell lines to identify multiple opportunities for drug repurposing: Primary screen for control Hh wild type fibroblast cells (AID 1347106);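 further: series mostly up to about 46 µM; a drop in luminescence marks cytotoxicity and a rise apparent proliferation; nearly all actives have a fitted effect of over 55% in size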
Method in brief: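 Viability after 48 h compound treatment at 37C, 500-1,000 cells/well, read as ATP luminescence with CellTiter-Glo. Primary screens used 11-point (MIPE, 0.78 nM-46 µM) or 8-point (NPC, 0.59 nM-46 µM) final concentrations; follow-up screens used 11-point dilutions.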

[13] = qHTS of pediatric cancer cell lines to identify multiple opportunities for drug repurposing: Primary screen for Rh30 cells (AID 1347107); further: series mostly up to about 46 µM; nearly all actives have a fitted effect of over 75% in size
Method in brief: as §2

[14] = qHTS of pediatric cancer cell lines to identify multiple opportunities for drug repurposing: Primary screen for Rh41 cells (AID 1347108);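 further: series mostly up to about 46 µM; luminescence drop marks cytotoxic hits; nearly all actives have a fitted effect of over 70% in size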
Method in brief: as §1

[15] = qHTS of pediatric cancer cell lines to identify multiple opportunities for drug repurposing: Confirmatory screen for NB1643 cells (AID 1347109); further: nearly all actives have a fitted effect of over 45% in size
Method in brief: as §2

[16] = qHTS of pediatric cancer cell lines to identify multiple opportunities for drug repurposing: Confirmatory screen for A673 cells (AID 1347110);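 further: cells exposed to compound for 48 h before the viability read; nearly all actives have a fitted effect of over 65% in size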; further: potency means the concentration at half of the fitted maximal effect
Method in brief: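 A673 cells seeded at 500-1,000 cells/well, rested 5 h, then dosed; primary MIPE 11-point (0.78 nM to 46 µM), NPC (0.59 nM to 46 µM); confirmatory 11-point. CellTiter-Glo luminescence after 48 h.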

[17] = qHTS of pediatric cancer cell lines to identify multiple opportunities for drug repurposing: Confirmatory screen for BT-12 cells (AID 1347112); further: nearly all actives have a fitted effect of over 55% in size
Method in brief: as §2

[18] = qHTS of pediatric cancer cell lines to identify multiple opportunities for drug repurposing: Confirmatory screen for DAOY cells (AID 1347114); further: nearly all actives have a fitted effect of over 65% in size
Method in brief: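 Viability measured as metabolically active cells via CellTiter-Glo luminescence following 48 hours of compound exposure, 11-point dilutions in confirmatory testing. 500-1,000 cells/well plated 5 hours before dosing; controls were DMSO and 2.3 µM bortezomib.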

[19] = qHTS of pediatric cancer cell lines to identify multiple opportunities for drug repurposing: Confirmatory screen for LAN-5 cells (AID 1347113); further: nearly all actives have a fitted effect of over 65% in size
Method in brief: as §2

Row | SMILES | Potency [1] | Potency [2] | Potency [3] | Potency [4] | Potency [5] | Potency [6] | Potency [7] | Potency [8] | Potency [9] | Potency [10] | Potency [11] | Potency [12] | Potency [13] | Potency [14] | Potency [15] | Potency [16] | Potency [17] | Potency [18] | Potency [19]
1 | O=C(O)Cc1ccccc1Oc1ccc(Cl)cc1Cl | inactive | inactive | inactive | inactive | inactive | inactive | inactive | inactive | inactive | inactive | inactive | inactive | inactive | inactive | – | – | – | – | –
2 | C/C(=C1\CCOC(=O)S1)N(C=O)Cc1cnc(C)nc1N | inactive | inactive | inactive | inactive | inactive | inactive | inactive | inactive | inactive | inactive | inactive | inactive | inactive | inactive | – | – | – | – | –
3 | CCOC(=O)C(=O)CCc1ccccc1 | inactive | inactive | inactive | inactive | inactive | inactive | inactive | inactive | inactive | inactive | inactive | inactive | inactive | inactive | – | – | – | – | –
4 | CCOC(=O)C(=O)c1csc(NC=O)n1 | inactive | inactive | inactive | inactive | inactive | inactive | inactive | inactive | inactive | inactive | inactive | inactive | inactive | inactive | – | – | – | – | –
5 | CC(=O)N[C@@H](CO)C(=O)N[C@@H](CC(=O)O)C(=O)N[C@@H](CCCCN)C(=O)N1CCC[C@H]1C(=O)O (Ac-SDKP-OH) | inactive | inactive | inactive | inactive | inactive | inactive | inactive | inactive | inactive | inactive | inactive | inactive | inactive | inactive | – | – | – | – | –
6 | Cc1coc2ccccc2c1=O | inactive | inactive | inactive | inactive | inactive | inactive | inactive | inactive | inactive | inactive | inactive | inactive | inactive | inactive | – | – | – | – | –
7 | O=C(O)c1ccc(OCCN2CCCCC2)cc1 | inactive | inactive | inactive | inactive | inactive | inactive | inactive | inactive | inactive | inactive | inactive | inactive | inactive | inactive | – | – | – | – | –
8 | O=C1c2ccccc2CCc2ccccc21 | inactive | inactive | inactive | inactive | inactive | inactive | inactive | inactive | inactive | inactive | inactive | inactive | inactive | inactive | – | – | – | – | –
9 | Cc1oc(=O)oc1COC(=O)[C@@H]1N2C(=O)[C@@H](NC(=O)[C@H](N)c3ccccc3)[C@H]2SC1(C)C | inactive | inactive | inactive | inactive | inactive | inactive | inactive | inactive | inactive | inactive | inactive | inactive | inactive | inactive | – | – | – | – | –
10 | O=C(COCCOCCOCC(=O)Nc1c(I)cc(I)c(C(=O)O)c1I)Nc1c(I)cc(I)c(C(=O)O)c1I | inactive | inactive | inactive | inactive | inactive | inactive | inactive | inactive | inactive | inactive | inactive | inactive | inactive | inactive | – | – | – | – | –
11 | CC(=O)c1cc2ccccc2s1 | inactive | inactive | inactive | inactive | inactive | inactive | inactive | inactive | inactive | inactive | inactive | inactive | inactive | inactive | – | – | – | – | –
12 | CC(NN)c1ccccc1 (stereo unspecified) | inactive | inactive | inactive | inactive | inactive | inactive | inactive | inactive | inactive | inactive | inactive | inactive | inactive | inactive | – | – | – | – | –
13 | Cc1cccc(C)c1NC(=O)c1ccc(N)cc1 | inactive | inactive | inactive | inactive | inactive | inactive | inactive | inactive | inactive | inactive | inactive | inactive | inactive | inactive | – | – | – | – | –
14 | O=C(O)c1cn(C2CC2)c2cc(Cl)c(F)cc2c1=O | inactive | inactive | inactive | inactive | inactive | inactive | inactive | inactive | inactive | inactive | inactive | inactive | inactive | inactive | – | – | – | – | –
15 | CCCCC(CC)CNC(=O)CC(C)OC(=O)CCC(=O)O (stereo unspecified) | inactive | inactive | inactive | inactive | inactive | inactive | inactive | inactive | inactive | inactive | inactive | inactive | inactive | – | inactive | 2610 nM (active) | inactive | inactive | –
16 | CC(=O)Nc1ccc(S(=O)(=O)Nc2cc(C)on2)cc1 | inactive | inactive | inactive | inactive | inactive | inactive | inactive | inactive | inactive | inactive | inactive | inactive | inactive | inactive | – | – | – | – | –
17 | CC(=O)OCC(=O)[C@@]1(O)[C@H](OC(C)=O)C[C@H]2[C@@H]3CCC4=CC(=O)C=C[C@]4(C)[C@@]3(F)[C@@H](O)C[C@@]21C | inactive | inactive | inactive | inactive | inactive | inactive | inactive | inactive | inactive | inactive | inactive | inactive | inactive | inactive | inactive | inactive | inactive | inactive | inactive
